Four compounds from PubChem BioAssay (EPA / NIEHS) can be followed below.

Settings in all cases: mRNA level, 48 h; actives raise or lower the signal
Read-out in experiment [1]: Nuclear factor NF-kappa-B p105 subunit (Homo sapiens) (UniProt P19838)
In words: LTEA_HepaRG_NFKB1: Life Technologies and Expression Analysis (LTEA) Assay for Nuclear Factor Kappa B Subunit 1 (NFKB1) using HepaRG (AID 2283521).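 On outcome: TaqMan qRT-PCR transcript normalised to ACTB GAPDH and POLR2A housekeeping genes.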 In outline: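 Human HepaRG cells receive eight half-log concentrations, highest 100 uM, for 48 h. NFKB1 expression is then quantified by qRT-PCR and analysed for up- or down-regulation relative to 0.5% DMSO vehicle.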

Read-out in experiment [2]: Phosphatase and tensin (PTEN), PTEN (gene 5728)
In words: LTEA_HepaRG_PTEN: Life Technologies and Expression Analysis (LTEA) Assay for Phosphatase and tensin (PTEN) using HepaRG (AID 2283523). In outline: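 HepaRG cells, 48 h after plating, exposed in duplicate for 48 h in serum-free induction medium to 8 half-log concentrations up to 100 uM (0.5% DMSO). PTEN mRNA by qRT-PCR, normalized to ACTB, GAPDH, POLR2A; bidirectional fit versus DMSO.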

Read-out in experiment [3]: solute carrier (SLC22A1), SLC22A1 (gene 6580)
As to the kind of experiment: LTEA_HepaRG_SLC22A1: Life Technologies and Expression Analysis (LTEA) Assay for solute carrier (SLC22A1) using HepaRG (AID 2283524). The essentials: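 Differentiated human HepaRG cells in serum-free induction medium, exposed 48 h in duplicate to 8-point half-log series from 100 µM top in 0.5% DMSO. SLC22A1 mRNA by TaqMan qRT-PCR normalized to ACTB, GAPDH, POLR2A; bidirectional fit versus DMSO.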

Read-out in experiment [4]: Pyruvate Dehydrogenase Kinase 4 (PDK4), PDK4 (gene 5166)
In words: LTEA_HepaRG_PDK4: Life Technologies and Expression Analysis (LTEA) Assay for Pyruvate Dehydrogenase Kinase 4 (PDK4) using HepaRG (AID 2283525). The essentials:
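HepaRG cells plated 48 h, then switched to serum-free induction medium and exposed in duplicate for 48 h to 8 half-log concentrations from 100 uM in 0.5% DMSO. PDK4 mRNA measured by qRT-PCR, normalized to ACTB, GAPDH and POLR2A; bidirectional fit versus DMSO.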

Read-out in experiment [5]: NAD(P)H dehydrogenase [quinone] 1 (NQO1), NQO1 (gene 1728)
As to the kind of experiment: LTEA_HepaRG_NQO1: Life Technologies and Expression Analysis (LTEA) Assay for NAD(P)H dehydrogenase [quinone] 1 (NQO1) using HepaRG (AID 2283526). The essentials:
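Human HepaRG hepatic cells received chemicals for 48 h in serum-free induction medium with 0.5% DMSO, up to 100 uM. Expression was assessed by TaqMan qRT-PCR against housekeeping controls and fitted bidirectionally against DMSO.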

Read-out in experiment [6]: Nuclear factor erythroid 2-related factor 2 (Homo sapiens) (UniProt Q16236)
As to the kind of experiment: LTEA_HepaRG_NFE2L2: Life Technologies and Expression Analysis (LTEA) Assay for Nuclear factor erythroid 2-related factor 2 (NFE2L2) Transcription Factor using HepaRG (AID 2283527).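 On outcome: TaqMan qRT-PCR transcript level normalised to ACTB GAPDH and POLR2A housekeeping genes.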 In outline: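 Differentiated human HepaRG cells, serum-free induction medium, exposed 48 h in duplicate to eight half-log concentrations up to 100 uM in 0.5% DMSO. NFE2L2 mRNA by Fluidigm TaqMan qRT-PCR, normalised to ACTB, GAPDH, POLR2A; bidirectional change versus DMSO.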

Read-out in experiment [7]: succinate dehydrogenase complex iron sulfur subunit B (SDHB), SDHB (gene 6390)
As to the kind of experiment: LTEA_HepaRG_SDHB: Life Technologies and Expression Analysis (LTEA) Assay for succinate dehydrogenase complex iron sulfur subunit B (SDHB) using HepaRG (AID 2283528). The essentials: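 A human HepaRG culture in serum-free induction medium received test chemicals for 48 h over an eight-point range capped at 100 uM. SDHB expression change was quantified by qRT-PCR.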

Read-out in experiment [8]: Signal transducer and activator of transcription 3 (Homo sapiens) (UniProt P40763)
As to the kind of experiment: LTEA_HepaRG_STAT3: Life Technologies and Expression Analysis (LTEA) Assay for Signal transducer and activator of transcription (STAT3) using HepaRG (AID 2283529). The essentials:
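Differentiated HepaRG cells, serum-free induction medium, dosed 48 h in duplicate, 8 half-log concentrations from 100 uM in 0.5% DMSO. STAT3 mRNA by qRT-PCR, normalised to ACTB, GAPDH, POLR2A; bidirectional fit versus DMSO.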

Read-out in experiment [9]: solute carrier (SLCO1B1), SLCO1B1 (gene 10599)
In words: LTEA_HepaRG_SLCO1B1: Life Technologies and Expression Analysis (LTEA) Assay for solute carrier (SLCO1B1) using HepaRG (AID 2283530). In outline: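 Gain or loss of SLCO1B1 mRNA is fitted against the 0.5% DMSO vehicle in human HepaRG liver cells treated 48 h at up to 100 uM in half-log steps. Expression comes from qRT-PCR normalized to endogenous controls.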

Read-out in experiment [10]: sulfotransferase 2A1 (SULT2A1), SULT2A1 (gene 6822)
In words: LTEA_HepaRG_SULT2A1: Life Technologies and Expression Analysis (LTEA) Assay for sulfotransferase 2A1 (SULT2A1) using HepaRG (AID 2283531). The essentials:
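Cells were plated and cultured 48 h, switched to serum-free induction medium, then dosed in duplicate for 48 h (8 concentrations, max 100 uM). RNA was isolated and SULT2A1 expression measured by qRT-PCR; gain or loss of signal fitted relative to DMSO.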

Read-out in experiment [11]: Transforming Growth Factor (TGFA), TGFA (gene 7039)
As to the kind of experiment: LTEA_HepaRG_TGFA: Life Technologies and Expression Analysis (LTEA) Assay for Transforming Growth Factor (TGFA) using HepaRG (AID 2283532). The essentials: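 Differentiated HepaRG cells exposed 48 hours in serum-free induction medium, 0.5% DMSO vehicle, 8-point half-log series from 100 uM, in duplicate. TGFA mRNA by TaqMan qRT-PCR, normalised to ACTB, GAPDH, POLR2A; bidirectional fit versus DMSO.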

Read-out in experiment [12]: Transforming Growth Factor (TGFB1), TGFB1 (gene 7040)
As to the kind of experiment: LTEA_HepaRG_TGFB1: Life Technologies and Expression Analysis (LTEA) Assay for Transforming Growth Factor (TGFB1) Transporter using HepaRG (AID 2283533). In outline:
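Expression change of TGFB1 in human HepaRG cells is measured after a 48 h chemical exposure, up to 100 uM in 0.5% DMSO vehicle. Curves are fitted in both directions relative to the DMSO baseline.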

Read-out in a further experiment: TIMP1, TIMP1 (gene 7076)
As to the kind of experiment: LTEA_HepaRG_TIMP1: Life Technologies and Expression Analysis (LTEA) Assay for TIMP1 using HepaRG (AID 2283534).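 On outcome: TaqMan qRT-PCR signal normalized to ACTB GAPDH and POLR2A housekeeping genes.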 In outline: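 We dosed human liver HepaRG cultures for 48 hours with up to 100 uM test chemical and measured TIMP1 expression by qRT-PCR. Activity in either direction is fitted relative to the 0.5% DMSO vehicle.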

Read-out in experiment [13]: Tumor necrosis factor receptor 1 (TNFRSF1A), TNFRSF1A (gene 7132)
In words: LTEA_HepaRG_TNFRSF1A: Life Technologies and Expression Analysis (LTEA) Assay for Tumor necrosis factor receptor 1 (TNFRSF1A) using HepaRG (AID 2283535). The essentials: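 Expression of TNFRSF1A in human HepaRG liver cells was measured by qRT-PCR 48 h after chemical dosing (maximum 100 uM). Bidirectional curve fitting used 0.5% DMSO as baseline.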

Read-out in experiment [14]: Thyroid Hormone Responsive (THRSP), THRSP (gene 7069)
In words: LTEA_HepaRG_THRSP: Life Technologies and Expression Analysis (LTEA) Assay for Thyroid Hormone Responsive (THRSP) using HepaRG (AID 2283536). In outline: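 Differentiated HepaRG cells treated 48 h in serum-free induction medium with 8 half-log concentrations up to 100 uM (0.5% DMSO), duplicates. THRSP mRNA by TaqMan qRT-PCR normalised to ACTB, GAPDH, POLR2A; bidirectional fit versus DMSO.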

Read-out in experiment [15]: UDP glucuronosyltransferase (UGT1A1), UGT1A1 (gene 54658)
In words: LTEA_HepaRG_UGT1A1: Life Technologies and Expression Analysis (LTEA) Assay for UDP glucuronosyltransferase (UGT1A1) using HepaRG (AID 2283538). The essentials: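 Human liver HepaRG cultures receive test chemical for 48 h, up to 100 uM in 0.5% DMSO, with phenobarbital induction controls. UGT1A1 mRNA is measured by qRT-PCR and normalized to ACTB, GAPDH and POLR2A.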

Read-out in experiment [16]: UDP glucuronosyltransferase (UGT1A6), UGT1A6 (gene 54578)
In words: LTEA_HepaRG_UGT1A6: Life Technologies and Expression Analysis (LTEA) Assay for UDP glucuronosyltransferase (UGT1A6) using HepaRG (AID 2283539). The essentials: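 Endpoint is UGT1A6 transcript induction or loss in a human liver cell line, quantified by TaqMan qRT-PCR 48 h after dosing. Concentrations ran from 100 uM downward in half-log steps in 0.5% DMSO; activity was fitted in both directions versus vehicle.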

Read-out in experiment [17]: X-box binding protein 1 (XBP1), XBP1 (gene 7494)
In words: LTEA_HepaRG_XBP1: Life Technologies and Expression Analysis (LTEA) Assay for X-box binding protein 1 (XBP1) using HepaRG (AID 2283540). The essentials:
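Human HepaRG monolayers receive test chemical for 48 h across an eight-point half-log series starting at 100 uM. XBP1 mRNA gain or loss is scored against DMSO by qRT-PCR.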

Read-out in experiment [18]: Cellular tumor antigen p53 (Homo sapiens) (UniProt P04637)
In words: LTEA_HepaRG_TP53: Life Technologies and Expression Analysis (LTEA) Assay for Tumor Protein P53 (TP53) using HepaRG (AID 2283537). The essentials:
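Gain or loss of TP53 mRNA signal is scored relative to 0.5% DMSO after 48 h chemical treatment of HepaRG liver cells, tested in duplicate at eight half-log concentrations up to 100 uM.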

Active and inactive are the calls of the source. How the source made its calls: active means hit-call score of the fitted dose curve at least 0.9, where 1 is the maximum; inactive means score below 0.9.

Nuclear factor erythroid 2-related factor 2 (Homo sapiens), sequence (Q16236 whole entry, looked up): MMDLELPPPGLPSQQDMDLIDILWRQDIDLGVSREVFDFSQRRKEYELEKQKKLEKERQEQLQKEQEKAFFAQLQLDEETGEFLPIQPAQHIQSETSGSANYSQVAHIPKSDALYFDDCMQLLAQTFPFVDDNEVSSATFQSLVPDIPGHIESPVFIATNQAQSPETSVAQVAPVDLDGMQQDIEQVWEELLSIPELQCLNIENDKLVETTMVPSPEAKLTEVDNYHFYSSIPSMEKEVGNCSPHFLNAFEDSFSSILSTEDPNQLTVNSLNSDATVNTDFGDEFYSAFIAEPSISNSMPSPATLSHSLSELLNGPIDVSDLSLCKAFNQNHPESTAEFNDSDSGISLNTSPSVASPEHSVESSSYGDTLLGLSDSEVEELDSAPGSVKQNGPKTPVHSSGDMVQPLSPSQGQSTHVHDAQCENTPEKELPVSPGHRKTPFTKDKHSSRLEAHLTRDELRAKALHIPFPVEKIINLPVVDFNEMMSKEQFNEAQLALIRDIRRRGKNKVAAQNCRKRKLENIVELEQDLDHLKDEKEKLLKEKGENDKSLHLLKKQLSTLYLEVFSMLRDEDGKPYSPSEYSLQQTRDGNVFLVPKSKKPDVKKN
Signal transducer and activator of transcription 3 (Homo sapiens), sequence (P40763 whole entry, looked up): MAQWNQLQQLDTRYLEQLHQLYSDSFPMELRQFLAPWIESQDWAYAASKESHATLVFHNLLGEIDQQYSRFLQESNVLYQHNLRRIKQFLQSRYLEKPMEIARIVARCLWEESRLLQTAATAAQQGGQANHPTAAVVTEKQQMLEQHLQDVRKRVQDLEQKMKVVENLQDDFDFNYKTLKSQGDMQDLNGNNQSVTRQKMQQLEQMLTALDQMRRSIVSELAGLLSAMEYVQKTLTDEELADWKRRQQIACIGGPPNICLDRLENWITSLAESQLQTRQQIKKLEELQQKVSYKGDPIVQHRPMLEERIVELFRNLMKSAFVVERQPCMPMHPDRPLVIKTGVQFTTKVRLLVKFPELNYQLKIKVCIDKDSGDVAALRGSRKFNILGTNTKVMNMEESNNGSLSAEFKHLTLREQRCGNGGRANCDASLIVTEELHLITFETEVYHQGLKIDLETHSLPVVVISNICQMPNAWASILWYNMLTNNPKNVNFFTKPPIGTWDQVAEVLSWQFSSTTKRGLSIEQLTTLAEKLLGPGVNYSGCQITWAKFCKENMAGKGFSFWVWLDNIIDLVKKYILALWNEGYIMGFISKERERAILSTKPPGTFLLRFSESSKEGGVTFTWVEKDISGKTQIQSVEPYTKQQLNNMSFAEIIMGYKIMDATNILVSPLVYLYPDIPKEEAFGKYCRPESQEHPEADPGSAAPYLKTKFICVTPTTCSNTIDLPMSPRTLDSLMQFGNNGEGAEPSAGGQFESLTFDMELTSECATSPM
Nuclear factor NF-kappa-B p105 subunit (Homo sapiens), sequence (P19838 whole entry, looked up): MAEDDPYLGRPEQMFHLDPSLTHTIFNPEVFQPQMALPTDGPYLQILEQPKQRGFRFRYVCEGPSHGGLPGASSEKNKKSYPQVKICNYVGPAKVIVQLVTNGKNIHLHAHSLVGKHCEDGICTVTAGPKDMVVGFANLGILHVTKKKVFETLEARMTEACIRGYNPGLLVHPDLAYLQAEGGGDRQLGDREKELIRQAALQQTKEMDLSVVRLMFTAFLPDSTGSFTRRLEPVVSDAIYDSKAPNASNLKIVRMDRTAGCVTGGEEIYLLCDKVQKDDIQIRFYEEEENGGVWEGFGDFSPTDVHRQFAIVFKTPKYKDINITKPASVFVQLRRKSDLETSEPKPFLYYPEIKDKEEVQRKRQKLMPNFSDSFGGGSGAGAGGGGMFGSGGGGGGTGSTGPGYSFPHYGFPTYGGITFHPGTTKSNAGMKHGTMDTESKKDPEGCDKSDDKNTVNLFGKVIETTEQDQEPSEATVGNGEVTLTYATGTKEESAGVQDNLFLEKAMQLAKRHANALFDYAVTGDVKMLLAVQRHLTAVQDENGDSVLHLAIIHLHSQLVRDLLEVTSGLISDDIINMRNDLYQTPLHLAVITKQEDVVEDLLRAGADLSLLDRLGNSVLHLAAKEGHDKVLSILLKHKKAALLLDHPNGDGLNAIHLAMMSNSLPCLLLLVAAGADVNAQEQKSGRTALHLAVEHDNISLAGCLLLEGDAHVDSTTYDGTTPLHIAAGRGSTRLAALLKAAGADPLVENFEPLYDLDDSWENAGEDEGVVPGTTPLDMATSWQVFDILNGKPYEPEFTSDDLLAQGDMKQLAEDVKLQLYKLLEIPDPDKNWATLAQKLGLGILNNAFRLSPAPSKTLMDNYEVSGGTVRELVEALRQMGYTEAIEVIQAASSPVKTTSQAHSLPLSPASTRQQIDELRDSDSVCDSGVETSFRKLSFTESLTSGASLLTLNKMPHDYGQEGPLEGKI
Cellular tumor antigen p53 (Homo sapiens), sequence (P04637 whole entry, looked up): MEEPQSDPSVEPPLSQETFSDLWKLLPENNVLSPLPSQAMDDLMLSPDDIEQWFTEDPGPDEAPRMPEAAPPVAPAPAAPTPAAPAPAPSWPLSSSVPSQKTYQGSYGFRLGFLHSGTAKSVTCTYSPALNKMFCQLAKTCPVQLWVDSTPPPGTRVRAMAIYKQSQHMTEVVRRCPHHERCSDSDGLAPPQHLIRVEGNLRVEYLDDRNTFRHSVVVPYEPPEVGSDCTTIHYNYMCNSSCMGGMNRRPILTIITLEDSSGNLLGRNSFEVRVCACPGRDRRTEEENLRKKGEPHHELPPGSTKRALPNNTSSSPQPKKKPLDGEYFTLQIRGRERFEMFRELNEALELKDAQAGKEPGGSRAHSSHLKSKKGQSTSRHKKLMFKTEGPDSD

`O=C(O)Cc1cc(I)c(Oc2cc(I)c(O)c(I)c2)c(I)c1`: the AC50 (usually the concentration at which the activity in the assay is half-maximal) in experiment [1] is 52.8 µM (active); in [2], 59.9 µM (active); in experiment [3], 53.1 µM (active); in experiment [4], 49.6 µM (active); in experiment [5] it was 33.5 µM (active); in experiment [6], 54.9 µM (active). The concentration at half-maximal activity (AC50) is 62.9 µM (active) in experiment [7]; 56.2 µM (active) in experiment [9]; 52.4 µM (active) in experiment [10]; 56.4 µM (active) in [12]; 55.3 µM (active) in experiment [13]; 56 µM (active) in experiment [14]. For the same compound, the half-maximal activity concentration (AC50) in [15] was 61.5 µM (active); in experiment [16] it was 62.2 µM (active). Also, the outcome in [8] is “inactive”; in experiment [11] it was “inactive”; with TIMP1, TIMP1 (gene 7076) it was “inactive”; in experiment [17], “inactive”.

`Cc1cc(C)c(O)c(C)c1`: the compound was classed as inactive in experiment [2], in experiment [3], in [4], in [5], in experiment [6] and in experiment [7]. Moreover, the outcome in experiment [8] was “inactive”; in experiment [9], “inactive”; in [10] it was “inactive”; in [12], “inactive”; in the experiment with TIMP1, TIMP1 (gene 7076), “inactive”; in experiment [13], “inactive”. For the same compound, the compound was called inactive in experiment [14], in [18], in experiment [16] and in experiment [17]. Also, the AC50 in experiment [15] was 8.27 µM (active).

Consider `c1ccc2cc3c(ccc4ccccc43)cc2c1`, for which the outcome in experiment [2], in experiment [5], in experiment [6], in experiment [7], in experiment [12] and in experiment [13] was inactive. Besides, the compound was classed as inactive in [18] and in experiment [16]. Besides, the AC50 was 18.6 µM (active) in experiment [3]; 22.9 µM (active) in experiment [4]; 8.31 µM (active) in experiment [8]; 8.09 µM (active) in experiment [9]; 13.3 µM (active) in [10]; 10.2 µM (active) with TIMP1, TIMP1 (gene 7076). Moreover, the AC50 in experiment [14] was 5.27 µM (active); in experiment [15], 4.24 µM (active); in experiment [17], 17.2 µM (active).

Turning to `CCCCC(CC)COC(=O)CCCCC(=O)OCC(CC)CCCC` (centres undefined), the call in experiment [1], in experiment [2], in experiment [3], in [4], in experiment [5] and in experiment [6] was inactive. In addition, the outcome in [7] was “inactive”; in [8], “inactive”; in experiment [9], “inactive”; in experiment [10] it was “inactive”; in experiment [12] it was “inactive”; with TIMP1, TIMP1 (gene 7076), “inactive”. Besides, the compound was classed as inactive in [13], in experiment [14], in experiment [15], in experiment [16] and in experiment [17].
